sEH act – soluble epoxide hydrolase activators, primary screen, biochemical, human sEH; Bifunctional epoxide hydrolase 2 (Homo sapiens), P34913; purified human sEH enzymatic activity, activator screen; activation, % at 2 µM; hit rate 0.04% among 91,000; in the data active = activation above about 37%
Target sequence (P34913 whole entry, looked up): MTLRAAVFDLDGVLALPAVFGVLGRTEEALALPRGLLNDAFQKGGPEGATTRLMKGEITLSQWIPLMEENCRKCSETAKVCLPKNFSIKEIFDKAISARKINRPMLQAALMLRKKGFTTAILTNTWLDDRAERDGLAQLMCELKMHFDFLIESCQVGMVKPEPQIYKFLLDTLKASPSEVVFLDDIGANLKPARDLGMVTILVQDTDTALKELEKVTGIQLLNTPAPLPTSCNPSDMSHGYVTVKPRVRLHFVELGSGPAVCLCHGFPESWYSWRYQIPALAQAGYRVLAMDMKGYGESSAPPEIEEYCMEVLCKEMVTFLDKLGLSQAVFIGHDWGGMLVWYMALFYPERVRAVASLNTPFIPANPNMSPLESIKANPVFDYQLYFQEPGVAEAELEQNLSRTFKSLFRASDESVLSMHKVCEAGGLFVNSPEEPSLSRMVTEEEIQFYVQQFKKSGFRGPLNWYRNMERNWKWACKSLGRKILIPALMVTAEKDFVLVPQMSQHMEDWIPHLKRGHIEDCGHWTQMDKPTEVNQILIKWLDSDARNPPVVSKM
NFkB transloc inh – inhibitors of IL-1B driven NFkB p65 nuclear import, primary screen, imaging, HUVEC, IL-1B stimulus, high-content imaging; HUVEC IL-1B NFkB p65 nuclear translocation imaging; inhibition, % at 2 µM; hit rate 0.43% among 94,000;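 active = inhibition above about 30% together with a positive call from visual inspection of the well image, limit read from the data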;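 note: nuclear over cytoplasmic p65 intensity ratio measured by imaging; 0% = IL-1B stimulated DMSO wells and 100% = unstimulated DMSO wells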
sEH inh – soluble epoxide hydrolase inhibitors, primary screen, biochemical, human sEH; Bifunctional epoxide hydrolase 2 (Homo sapiens), P34913; recombinant human sEH enzymatic activity assay; inhibition, % at 2 µM; hit rate 0.34% among 91,000; in the data active = inhibition above about 80%
NFkB transloc pot – enhancers of NFkB p65 translocation in HUVEC – imaging, IL-1B stimulus, high-content imaging, primary screen | HUVEC IL-1B NFkB p65 nuclear translocation imaging | activation, % at 2 µM | hit rate 0.3% among 94,000;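 active = activation above 40%, about the mean plus 3 SD, also judged a hit on visual image review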;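 note: percent activation is computed from the nuclear over cytoplasmic p65 intensity ratio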
HUVEC tox IL1B – cytotoxicity in IL-1B stimulated HUVEC, primary screen, cytotoxicity control for IL-1B NFkB translocation project, imaging, Hoechst nuclear count, IL-1B stimulus; HUVEC cell count loss; cell count reduction, % at 2 µM; hit rate 0.41% among 94,000;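 active = cell count reduction more than 3 SD above the screen-wide mean, cut at about 70% in these data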;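 note: normalized per plate to untreated control cells as the no-loss baseline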
* = called active by the depositor; nt = no result given. Sampled rows, rich in hits. Any-hit rate of the full collection: about 1.1%.

SMILES | sEH act | NFkB transloc inh | sEH inh | NFkB transloc pot | HUVEC tox IL1B
COc1ccc(/C=N/NC(=O)c2ccc(COc3ccccc3Cl)o2)cc1 | -83.5 | -4.4 | 84.0* | 4.4 | -50.7
COc1cc(NC(=O)Cn2nc(C(F)(F)F)c3c2CCCC3)cc(OC)c1OC | -15.4 | -15.9 | 13.7 | 15.9 | 70.6*
Cn1cc([N+](=O)[O-])c(C(=O)Nc2ccc(Br)cn2)n1 | -2.9 | -5.4 | 8.3 | 5.4 | -26.0
O=C(Cn1nnc2ccccc21)N/N=C\C=C\c1ccccc1 | -1.1 | -6.0 | 0.3 | 6.0 | 87.9*
O=C(c1ccc2ccccc2c1)N1CCN(c2ccc([N+](=O)[O-])c(N3CCOCC3)c2)CC1 | -2.7 | -44.9 | 1.5 | 44.9* | -33.3
O=C(Nc1ccon1)c1cc(-c2ccccc2)nc2ccccc12 | -8.6 | 71.7* | 8.9 | -71.7 | 94.3*
CC1CCCC(NC(=O)Nc2cccs2)C1C (centres undefined) | -80.7 | -4.8 | 80.5* | 4.8 | -10.1
O=C(OCn1nnc2ccccc2c1=O)c1cccnc1 | -0.5 | -12.5 | -1.7 | 12.5 | 6.2
Cc1cc(NC(=O)Cn2c(=O)c3c(ncn3CCC(C)C)n(Cc3ccccc3)c2=O)no1 | -11.1 | -1.8 | 12.2 | 1.8 | -17.4
O=C(c1ccsc1)N1CCN(C(=O)c2cccs2)CC1 | 0.4 | 0.8 | -3.0 | -0.8 | 78.4*
Cn1c(=O)oc2cc(S(=O)(=O)N3CCCC(C(=O)Nc4nccs4)C3)ccc21 (centres undefined) | nt | -40.6 | nt | 40.6* | 11.5
C=CCc1cccc2cc(C(=O)OCC(=O)c3ccccc3)c(=O)oc12 | 3.9 | -10.3 | -6.0 | 10.3 | 86.3*
Cn1nc(-c2ccc(OCC(=O)NCC3CCCO3)cc2)c2ccccc2c1=O (centres undefined) | 5.0 | -28.0 | -5.8 | 28.0 | -13.3
COc1cccc(N2CCN(C3CC(=O)N(c4ccc(F)c(Cl)c4)C3=O)CC2)c1 (centres undefined) | 10.3 | 96.0* | -10.4 | -96.0 | 87.8*
CCn1c(C(=O)N2CCCC(C(=O)NCCCc3ccccc3)C2)cc2sccc21 (centres undefined) | -94.0 | -8.5 | 93.9* | 8.5 | -5.6
CCCCCC(=O)N/N=C/c1ccc([N+](=O)[O-])o1 | 6.1 | -25.4 | -8.8 | 25.4 | 93.4*
O=C(c1ccc(N2CCCC2=O)cc1)N1CCN(c2ccccc2)CC1 | 2.2 | -43.5 | -0.9 | 43.5* | -31.0
C=CCn1c(SCC(=O)Nc2cc(C)on2)nc2sc3c(c2c1=O)CCCC3 | 0.9 | 23.2 | -2.9 | -23.2 | -12.2
Cc1ccc(Oc2ccc(Oc3ccc(C)cc3)nn2)cc1 | nt | 11.1 | nt | -11.1 | -23.2
CC1(C)CC(=O)c2c(nc3ccccc3c2N)C1 | -6.9 | -12.6 | 11.4 | 12.6 | -27.5
N#Cc1nc(-c2cccc3ccccc23)oc1N1CCCCC1 | 24.7 | 0.8 | -24.8 | -0.8 | 12.9
Cc1ccc(S(=O)(=O)Nc2nncs2)cc1 | 10.1 | -55.0 | -11.7 | 55.0* | -29.6
O=C(O)C1CSC(c2ccccc2)N1C(=O)c1ccco1 (centres undefined) | 3.5 | 0.3 | -0.7 | -0.2 | -4.9
Cc1cc(C)c(S(=O)(=O)/N=C2\C=CC(=O)C(Cl)=C2)c(C)c1 | -10.1 | 30.7* | 11.4 | -30.7 | 23.3
COc1ccc(OCCC(=O)N2CCCCC2)cc1 | 16.2 | 87.6* | -13.2 | -87.6 | 87.4*
SMILES | sEH act | NFkB transloc inh | sEH inh | NFkB transloc pot | HUVEC tox IL1B
CCc1ccc(NC(=O)Cn2nc(C(F)(F)F)c3c2CCC3)cc1 | -17.0 | -9.3 | 15.7 | 9.3 | -2.4
Cc1cccc(NC(=S)NC(=O)c2cc(-c3ccccc3)nc3ccccc23)c1 | -3.3 | -10.1 | 5.7 | 10.1 | -69.1
COC(=O)C1=C(C)N=c2s/c(=C/c3cccs3)c(=O)n2C1c1ccc(F)cc1 (centres undefined) | 10.8 | 3.0 | -8.2 | -3.0 | -26.7
Cc1ccc(Oc2ccc(-c3nc(N)nc(N)n3)cc2)cc1 | -28.2 | 97.4* | 27.6 | -97.4 | 86.0*
CN(C/C(O)=C(\C#N)c1ccccc1)C1CCCCC1 | -14.8 | -126.1 | 13.9 | 126.1* | -2.0
Cc1cccc(/C=N/NC(=O)c2cc3c(s2)-c2ccccc2CC3)c1 | -7.0 | 51.7* | 8.9 | -51.7 | -26.9
O=C(NCC(c1cccnc1)N1CCOCC1)c1ccc2c(c1)OCO2 (centres undefined) | 1.6 | 35.7* | 1.0 | -35.7 | -32.2
O=C(c1ccc(Cn2cc(Br)cn2)o1)n1cccn1 | -8.2 | -18.1 | 7.8 | 18.1 | 3.4
CC(C)(C)C(=O)Nc1nnc(Cc2ccccc2)s1 | 9.1 | -41.7 | -9.4 | 41.7* | -25.7
O=C(O)c1coc2ccccc12 | -3.0 | -56.9 | 2.9 | 56.9* | -18.0
O=C(Nc1nnc(Cc2ccccc2)s1)c1ccco1 | -9.5 | -12.7 | 6.8 | 12.7 | 1.2
Cc1cccnc1NC(=O)Nc1cccs1 | -0.2 | -10.5 | -1.1 | 10.5 | 16.3
COC(=O)c1cc(=O)nc2sccn12 | 0.0 | -42.3 | 1.4 | 42.3* | -33.3
CN(CC(=O)NCCN1CCN(c2ccccc2)CC1)S(=O)(=O)c1ccc2c(c1)CCC(=O)N2 | 1.4 | 7.1 | -2.5 | -7.1 | 5.0
O=C(Nn1c(O)c(C=C2N=c3ccccc3=N2)sc1=S)c1ccccc1 | -24.2 | -16.6 | 23.7 | 16.6 | 87.6*
CN1CCN(S(=O)(=O)c2cccc(S(=O)(=O)c3cccc(S(=O)(=O)N4CCN(C)CC4)c3)c2)CC1 | -2.5 | 2.0 | 0.3 | -2.0 | 19.1
O=C(Cn1nnc2ccccc21)NCc1ccccc1 | -6.8 | 8.1 | 10.2 | -8.1 | 4.3
Cc1cccc(C)c1OCC(=O)Nc1oc(-c2ccccc2)c(-c2ccccc2)c1C#N | 0.4 | 49.2* | 3.1 | -49.2 | -11.9
CCOc1ccc(NC(=O)c2ccc(F)c(S(=O)(=O)N3CCN(c4ccccn4)CC3)c2)cc1 | -85.8 | -15.5 | 85.9* | 15.5 | -29.3
COCCNC(=O)c1ccc2c(c1)NC(=O)CS2 | -4.8 | -0.5 | 1.7 | 0.5 | -14.6
Cc1ccc(C(=O)c2cc([N+](=O)[O-])ccc2N2CCOCC2)c(C)c1 | -3.7 | 95.9* | 2.5 | -95.9 | 87.8*
OC(COCc1ccccc1)CN1CCN(c2ccccc2F)CC1 (centres undefined) | -24.9 | -20.3 | 24.5 | 20.3 | -23.9
COC(=O)NC(=S)Nc1ccc(Oc2ccc(Cl)cc2Cl)c(Cl)c1 | -7.5 | -4.4 | 6.4 | 4.4 | -15.1
O=C(COc1ccc(/C=N/NS(=O)(=O)c2ccccc2)cc1)Nc1ccc(F)cc1 | -14.6 | -9.7 | 16.3 | -95.0 | 84.3*
COC(=O)c1sc(NC(=O)c2cnccn2)c(C(=O)OC)c1C | 6.9 | -12.7 | -8.9 | 12.7 | -4.2
Cc1ccc2[nH]c(=O)c(CN(Cc3ccccc3)Cc3nnnn3C3CCCC3)cc2c1 | 13.5 | 0.9 | -12.7 | -0.9 | 71.9*
Cn1nc(-c2ccc(C(=O)NCC3CCCO3)cc2)c2ccccc2c1=O (centres undefined) | -4.2 | 6.5 | 0.8 | -6.5 | 89.8*
CC1=NNC(=O)/C1=C\c1cn(-c2ccccc2)nc1-c1ccc(Cl)cc1 | -9.7 | 70.6* | 10.1 | -70.6 | 25.0
Oc1c(/C=N/c2ncn[nH]2)ccc2ccccc12 | -3.9 | -47.4 | 4.1 | 47.4* | 16.9

High-throughput results from PubChem.
